For five compounds, composite z-score, composite Z-score and z-score results are on record in PubChem BioAssay.

Molecules are shown by their SMILES. Calls of active or inactive are those of the source.

For one experiment, the target named is Albumin (Bos taurus) (UniProt P02769). Briefly: bovine serum albumin binders on microarray, profiling panel, artefact control for SMM control protein annotation, biochemical, small-molecule microarray, Alexa647 label, 635/667 nm fluorescence (AID 1118).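 Further: score merges 667 nm emission intensity and signal-to-noise per printed compound spot.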 To be noted: BSA-A647 binding, fluorescence 635 nm, higher = more signal.
Chain of Albumin (Bos taurus) (P02769 whole entry, looked up): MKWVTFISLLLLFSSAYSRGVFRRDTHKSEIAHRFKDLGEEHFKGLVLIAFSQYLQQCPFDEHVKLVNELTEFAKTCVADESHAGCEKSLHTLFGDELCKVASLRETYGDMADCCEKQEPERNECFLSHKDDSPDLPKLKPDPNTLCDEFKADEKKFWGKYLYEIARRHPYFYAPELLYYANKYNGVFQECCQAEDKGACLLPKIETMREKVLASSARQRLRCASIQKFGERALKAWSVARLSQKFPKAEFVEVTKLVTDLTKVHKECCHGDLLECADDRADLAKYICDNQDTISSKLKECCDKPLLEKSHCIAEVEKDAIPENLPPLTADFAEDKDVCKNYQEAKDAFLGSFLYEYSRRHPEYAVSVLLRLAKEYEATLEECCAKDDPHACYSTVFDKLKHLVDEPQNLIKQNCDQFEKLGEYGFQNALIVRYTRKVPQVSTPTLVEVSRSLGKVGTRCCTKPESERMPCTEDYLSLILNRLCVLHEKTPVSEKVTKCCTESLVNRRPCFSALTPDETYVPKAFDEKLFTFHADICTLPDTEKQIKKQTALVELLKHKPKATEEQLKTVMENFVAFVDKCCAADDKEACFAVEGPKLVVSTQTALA
Experiment [1] is described as follows: small-molecule microarray binders of probe aXIP, primary screen, biochemical, NeuroSMM set, 635/667 nm fluorescence (AID 1119).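 Further: probe is the protein aXip251-270 applied at 1 µg/mL to compound-printed slides; binding of probe to printed compounds measured as 667 nm fluorescence plus signal to noise.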 To be noted: higher = more signal, called active from +8 up or from −8 down.
Experiment [2] in a line: small-molecule binders of probe aNOTCH3, primary screen, biochemical, small-molecule microarray, 635/667 nm fluorescence (AID 1120).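 Further: probe is a biotin-tagged antibody raised against NOTCH3 rather than NOTCH3 protein; score merges spot fluorescence near 667 nm with spot signal to noise.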 To be noted: higher = more signal.
A short description of experiment [3]: small-molecule binders of probe aNOTCH2, primary screen, biochemical, small-molecule microarray, 635/667 nm fluorescence (AID 1121).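 Further: score merges feature fluorescence read at 667 nm with its signal to noise.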 As to conditions: higher = more signal.
Experiment [4] deals with Carbonic anhydrase 2 (Homo sapiens) (UniProt P00918). The experiment in a line: CAII small-molecule binders, profiling panel, biochemical, small-molecule microarray, Alexa647-labelled CAII (AID 1122). As to conditions: CAII-A647 binding fluorescence, higher = more signal.
Experiment [5] in a line: COS7 lysate on small-molecule microarray, probe aHis, 635 nm (AID 1123).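 Further: z-score combines 667nm fluorescence intensity with signal-to-noise per printed compound spot.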 As to conditions: COS7 cell lysate, fluorescence, higher = more signal.
Experiment [6] can be described thus: compound binding in COS7 lysate, probe aLAP1, primary screen, cell lysate, small-molecule microarray (AID 1124).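 Further: lysate comes from COS7 cells expressing LAP1 and is applied at 0.3 µg/mL; score merges spot fluorescence near 667 nm with signal-to-noise over triplicate slides.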 As to conditions: probe aLAP1, fluorescence, higher = more signal.
A further experiment concerns Sam68 (KHDRBS1). The experiment in a line: Sam68 small-molecule binders, primary screen, biochemical, small-molecule microarray, 635 nm fluorescence (AID 1125).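 Further: score merges 667 nm channel intensity with signal to noise over triplicate slides.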 As to conditions: small-molecule microarray binding, higher = more signal.
The test system of experiment [7] is Chordin-like protein 2 (CHRDL2). The experiment in a line: CHRDL2 small-molecule binders, primary screen, biochemical, small-molecule microarray, 635 nm fluorescence (AID 1126).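 Further: printed compound slides probed with Chrdl2 protein at 4 µg/mL for 1 h at 4 C; score merges 667 nm emission intensity with signal to noise over three replicate slides.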 As to conditions: small-molecule microarray binding, fluorescence 635 nm; higher = more signal.
The target of experiment [8] is Concanavalin-A (Canavalia ensiformis) (UniProt P02866). The experiment in a line: ConA small-molecule binders, primary screen, artefact control for SMM control protein annotation, biochemical, small-molecule microarray, Alexa647 label, 635 nm (AID 1127).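 Further: z combines 667 nm emission intensity with signal-to-noise across three replicate slides.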 As to conditions: ConA-A647 binding fluorescence, higher = more signal.
Chain of Concanavalin-A (Canavalia ensiformis) (P02866 whole entry, looked up): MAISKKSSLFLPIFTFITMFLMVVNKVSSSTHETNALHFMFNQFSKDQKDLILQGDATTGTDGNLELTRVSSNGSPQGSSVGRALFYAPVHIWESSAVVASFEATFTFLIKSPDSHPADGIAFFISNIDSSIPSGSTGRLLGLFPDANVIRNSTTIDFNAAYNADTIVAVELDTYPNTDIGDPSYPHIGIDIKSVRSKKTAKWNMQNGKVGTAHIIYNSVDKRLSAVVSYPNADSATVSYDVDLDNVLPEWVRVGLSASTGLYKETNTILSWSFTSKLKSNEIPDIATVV
The nature of experiment [9]: anti-His antibody binders, primary screen, artefact control for SMM control protein annotation, biochemical, small-molecule microarray, 635 nm fluorescence (AID 1128).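 Further: score merges feature fluorescence with signal-to-noise for each printed compound spot.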 To be noted: anti-His Alexa647 antibody binding, higher = more signal.
Experiment [10] has as its system Human papillomavirus type 1a E7 protein (residues 1-88). The experiment in a line: HPV1a E7 small-molecule binders, primary screen, biochemical, small-molecule microarray, residues 1-88, 635 nm (AID 1129). To be noted: small-molecule microarray binding, fluorescence 635 nm; higher = more signal.
Experiment [11] addresses Focal adhesion kinase 1 (Homo sapiens) (UniProt Q05397). Briefly: small-molecule microarray binders of FAK, primary screen, biochemical, 635/667 nm fluorescence, BSA, DTT (AID 1130).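 Further: composite of spot emission at 667 nm and signal to noise over triplicate slides.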 As to conditions: PTK2 binding, 635 nm fluorescence, higher = more signal.
In experiment [12] the test system is Fibrinogen (Alexa647-labelled). The experiment in a line: fibrinogen binders on compound microarrays, profiling panel, artefact control for SMM control-protein annotation, biochemical, small-molecule microarray, 635/667 nm fluorescence (AID 1131).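 Further: z-score merges 667 nm fluorescence with per-spot signal-to-noise over triplicate slides.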 As to conditions: fibrinogen-A647 binding fluorescence, higher = more signal.
Experiment [13] has as its target Follistatin (Homo sapiens) (UniProt P19883). Briefly: follistatin binders on small-molecule microarrays, primary screen, biochemical, small-molecule microarray, 635/667 nm fluorescence (AID 1132). As to conditions: FST binding, 635 nm fluorescence, higher = more signal.
Experiment [14] addresses Fibroblast growth factor 2 (Homo sapiens) (UniProt P09038). The experiment in a line: FGF2 binders on small-molecule microarrays, primary screen, biochemical, small-molecule microarray, 635/667 nm fluorescence (AID 1133). As to conditions: small-molecule microarray binding, FGF2, fluorescence 635/667; higher = more signal.
The nature of experiment [15]: mitochondrial membrane potential change in A549 cells, profiling panel, cell-based, JC-1 fluorescence, basal, 24 h, 100 nL (AID 1138).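 Further: A549 lung adenocarcinoma cells under basal conditions with no added stimulus; test concentration not given here.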 To be noted: higher = more signal.
The subject of another experiment is Lefty1. The experiment in a line: Lefty1 binders on small-molecule microarrays, primary screen, biochemical, small-molecule microarray, 635/667 nm fluorescence (AID 1139). To be noted: small-molecule microarray binding, fluorescence 635/667; higher = more signal.
The test system of experiment [16] is wheat germ agglutinin (Triticum aestivum), Alexa647-labelled. Briefly: wheat germ agglutinin binders on compound microarrays, profiling panel, artefact control for SMM control-protein annotation, biochemical, small-molecule microarray, 635/667 nm fluorescence (AID 1140).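 Further: score merges 667 nm feature emission with signal to noise over triplicate slides.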 As to conditions: WGA-A647 binding, 635 nm fluorescence, higher = more signal.
For experiment [17], the target named is Luciferin 4-monooxygenase (Photinus pyralis) (UniProt P08659). Briefly: firefly luciferase enzyme inhibitors, primary screen, biochemical, luminescence, purified enzyme, 2006 set (AID 1141).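 Further: cell-free assay with purified firefly luciferase at 100 ng per well in PBS; test concentration not given here.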 To be noted: SteadyGlo luminescence, 30 min, higher = more signal, called active from +8 up or from −8 down.
Chain of Luciferin 4-monooxygenase (Photinus pyralis) (P08659 whole entry, looked up): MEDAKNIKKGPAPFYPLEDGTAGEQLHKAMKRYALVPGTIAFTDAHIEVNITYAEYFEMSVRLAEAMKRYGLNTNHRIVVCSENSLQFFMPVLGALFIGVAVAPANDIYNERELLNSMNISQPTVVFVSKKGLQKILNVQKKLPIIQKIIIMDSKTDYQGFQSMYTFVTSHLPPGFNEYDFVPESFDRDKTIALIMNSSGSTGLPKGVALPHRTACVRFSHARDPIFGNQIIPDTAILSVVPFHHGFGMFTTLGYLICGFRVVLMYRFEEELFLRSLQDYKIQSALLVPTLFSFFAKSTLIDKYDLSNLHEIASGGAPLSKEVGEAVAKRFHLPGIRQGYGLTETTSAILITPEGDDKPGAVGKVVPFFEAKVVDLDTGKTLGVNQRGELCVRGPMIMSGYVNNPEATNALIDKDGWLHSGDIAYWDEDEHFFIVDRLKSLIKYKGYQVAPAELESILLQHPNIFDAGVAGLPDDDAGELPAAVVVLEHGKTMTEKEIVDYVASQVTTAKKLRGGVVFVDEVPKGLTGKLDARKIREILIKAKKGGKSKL

Chain of Follistatin (Homo sapiens) (P19883 whole entry, looked up): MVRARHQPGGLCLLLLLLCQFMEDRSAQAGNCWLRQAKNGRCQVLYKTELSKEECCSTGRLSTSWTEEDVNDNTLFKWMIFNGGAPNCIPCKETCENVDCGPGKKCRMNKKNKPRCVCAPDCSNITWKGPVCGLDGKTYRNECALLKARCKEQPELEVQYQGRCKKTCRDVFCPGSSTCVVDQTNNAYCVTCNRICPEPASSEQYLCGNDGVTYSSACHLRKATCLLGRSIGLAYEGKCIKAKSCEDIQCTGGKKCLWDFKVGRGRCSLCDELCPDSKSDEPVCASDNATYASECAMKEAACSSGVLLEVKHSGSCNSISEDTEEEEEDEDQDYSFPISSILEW
Chain of Fibroblast growth factor 2 (Homo sapiens) (P09038 whole entry, looked up): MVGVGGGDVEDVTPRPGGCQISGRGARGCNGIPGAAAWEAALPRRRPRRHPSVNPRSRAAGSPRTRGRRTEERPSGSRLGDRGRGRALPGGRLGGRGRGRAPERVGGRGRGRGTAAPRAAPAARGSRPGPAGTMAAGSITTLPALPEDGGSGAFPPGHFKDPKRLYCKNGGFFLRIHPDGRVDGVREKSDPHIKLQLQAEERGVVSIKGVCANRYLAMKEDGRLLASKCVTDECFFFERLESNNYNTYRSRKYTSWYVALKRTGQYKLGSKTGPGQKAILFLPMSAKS
Chain of Focal adhesion kinase 1 (Homo sapiens) (Q05397 whole entry, looked up): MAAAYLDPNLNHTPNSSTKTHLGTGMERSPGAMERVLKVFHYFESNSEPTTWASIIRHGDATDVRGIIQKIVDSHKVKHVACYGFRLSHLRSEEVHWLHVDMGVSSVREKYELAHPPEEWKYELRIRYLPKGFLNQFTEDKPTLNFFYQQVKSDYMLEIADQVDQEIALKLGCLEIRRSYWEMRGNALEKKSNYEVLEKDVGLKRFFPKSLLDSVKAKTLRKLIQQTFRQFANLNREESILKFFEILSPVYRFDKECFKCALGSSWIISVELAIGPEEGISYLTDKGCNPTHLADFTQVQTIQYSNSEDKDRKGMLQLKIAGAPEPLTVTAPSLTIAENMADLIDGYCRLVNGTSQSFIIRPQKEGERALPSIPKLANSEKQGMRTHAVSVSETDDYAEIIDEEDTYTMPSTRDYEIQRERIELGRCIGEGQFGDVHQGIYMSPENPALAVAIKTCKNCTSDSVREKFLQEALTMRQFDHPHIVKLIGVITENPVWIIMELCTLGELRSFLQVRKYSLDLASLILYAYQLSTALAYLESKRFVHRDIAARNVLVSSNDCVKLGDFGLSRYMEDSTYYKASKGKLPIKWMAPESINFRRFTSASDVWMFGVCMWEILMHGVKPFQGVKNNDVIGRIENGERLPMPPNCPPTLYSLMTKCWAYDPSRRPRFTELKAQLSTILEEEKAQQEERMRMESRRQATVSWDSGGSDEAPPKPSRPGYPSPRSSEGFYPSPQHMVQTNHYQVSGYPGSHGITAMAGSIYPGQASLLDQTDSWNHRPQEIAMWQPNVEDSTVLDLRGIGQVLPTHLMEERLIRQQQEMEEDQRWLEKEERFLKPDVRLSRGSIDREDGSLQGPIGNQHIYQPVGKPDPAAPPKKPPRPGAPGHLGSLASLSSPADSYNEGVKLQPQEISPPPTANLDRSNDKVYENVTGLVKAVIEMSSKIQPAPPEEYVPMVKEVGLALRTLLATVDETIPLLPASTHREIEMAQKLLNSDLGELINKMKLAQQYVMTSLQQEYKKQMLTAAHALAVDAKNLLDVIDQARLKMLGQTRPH

`Cc1ccc2[nH]c3nc(CCCn4ccnc4-c4ccccc4)nnc3c2c1`: the composite z-score was 0.414 with Albumin (Bos taurus); 0.079 in [2]; -0.176 in experiment [3]; 0.465 in [4]; 0.656 in experiment [5]; 0.0559 in experiment [6]. Also, the composite z-score with Sam68 (KHDRBS1) amounted to 1.05; in experiment [7] it was 0.763; in [8], 1.1; in experiment [9], 0.663; in experiment [10], 1.08; in experiment [11], 0.0863. Moreover, the composite z-score in experiment [12] amounted to 0.826; in experiment [13], 0.757; in [14], 1.19; in the experiment with Lefty1, 0.802; in experiment [16] it was 0.676. The composite Z-score in [1] is -0.375 (inactive). In addition, the z-score was 0.524 in experiment [15] and 0.36 (inactive) in experiment [17].

As for `O=C1CCCC=C1C(O)COCc1ccccc1` (stereo not given), the composite z-score was 0.411 with Albumin (Bos taurus); -0.154 in [2]; -0.157 in experiment [3]; -0.213 in experiment [4]; 0.428 in [5]; 0.08 in experiment [6]. The composite z-score in the experiment with Sam68 (KHDRBS1) was -1.01; in [7], -0.137; in [8], 0.999; in experiment [9], 0.195; in [10], -1.33; in [11], 0.0944. Moreover, the composite z-score in experiment [12] was 0.772; in experiment [13] it was 0.124; in experiment [14], 0.236; with Lefty1 it was 0.295; in experiment [16], -0.0439. In addition, in [1], the composite Z-score is 0.16 (inactive). The z-score in experiment [15] is -0.68; in experiment [17], 0.345 (inactive).

Turning to `CCCNC(=O)OC[C@H]1O[C@H](CCON=C2C[C@@H](O)[C@@H](O)[C@@H]3[C@@H]4C(=O)N(CC)C(=O)[C@@H]4CC[C@@H]23)C=C[C@@H]1Oc1ccc(OC)cc1`, the composite z-score was 0.148 with Albumin (Bos taurus); 0.217 in experiment [2]; -0.136 in experiment [3]; 0.575 in [4]; 0.572 in experiment [5]; 0.73 in experiment [6]. For the same compound, the composite z-score came to 1.32 in the experiment with Sam68 (KHDRBS1); 0.929 in experiment [7]; 0.728 in experiment [8]; 1.44 in experiment [9]; 0.94 in experiment [10]; 0.158 in [11]. For the same compound, the composite z-score in experiment [12] was 0.946; in experiment [13], 1.14; in experiment [14], 0.622; in the experiment on Lefty1, 1.3; in [16], 0.697. Further, the composite Z-score in [1] is -0.477 (inactive). Besides, the z-score was -0.517 in experiment [15] and 0.321 (inactive) in experiment [17].

As to `CC(C)=CCCC(C)=CCON=C1C[C@@H](O)[C@@H](O)[C@@H]2[C@@H]3C(=O)N(Cc4ccc5c(c4)OCO5)C(=O)[C@@H]3CC[C@H]12`, the composite z-score in the experiment with Albumin (Bos taurus) worked out at 0.0686; in experiment [2] it was 0.0568; in experiment [3] it was 0.428; in experiment [4], 0.389; in experiment [5] it was 1.17; in experiment [6] it was 0.206. The composite z-score with Sam68 (KHDRBS1) is 0.945; in experiment [7], 0.957; in experiment [8] it was -0.0491; in experiment [9] it was 0.364; in experiment [10], 0.838; in experiment [11] it was -0.0613. The composite z-score was 0.855 in [12]; 0.779 in [13]; 0.613 in [14]; 1.04 in the experiment on Lefty1; 0.793 in [16]. The composite Z-score in [1] was -0.16 (inactive). Further, the z-score in [15] was -0.564; in experiment [17], 0.497 (inactive).

`COC(=O)[C@H](C)NC(=O)CCC1CC(OC(=O)NCc2cccc3ccccc23)CC2(CCCC(COC(=O)NCCOc3ccccc3)O2)O1` (stereo not given in full): the composite z-score with Albumin (Bos taurus) was 0.445; in experiment [2] it was -0.0694; in experiment [3] it was -0.161; in [4], 0.295; in [5], 1.17; in [6], 0.106. Also, the composite z-score with Sam68 (KHDRBS1) is 1.23; in experiment [7], -0.254; in [8], 1.09; in experiment [9] it was 0.334; in [10], 1.12; in [11], 0.549. Also, the composite z-score in experiment [12] is 0.793; in experiment [13], 0.145; in experiment [14], -0.142; in the experiment on Lefty1, 0.318; in experiment [16], 0.502. Further, the composite Z-score in experiment [1] was -0.0662 (inactive). Moreover, the figures for the z-score in experiment [15] and in [17] were -0.333 and 1.32 (inactive), respectively.
